Experimental data: PubChem BioAssay AID651650 (Sanford-Burnham Center for Chemical Genomics, 2012)

target: Neuropilin-1 (Homo sapiens) (UniProt O14786); experiment: NRP-1 b1b2 CendR peptide binding inhibitors, dose response, biochemical, FP and AlphaScreen panel (AID 651650); settings: NRP-1 b1b2 / RPARPAR peptide binding, FP or AlphaScreen; run 1, at 100 µM (top of the series)
Sequence (O14786 whole entry, looked up): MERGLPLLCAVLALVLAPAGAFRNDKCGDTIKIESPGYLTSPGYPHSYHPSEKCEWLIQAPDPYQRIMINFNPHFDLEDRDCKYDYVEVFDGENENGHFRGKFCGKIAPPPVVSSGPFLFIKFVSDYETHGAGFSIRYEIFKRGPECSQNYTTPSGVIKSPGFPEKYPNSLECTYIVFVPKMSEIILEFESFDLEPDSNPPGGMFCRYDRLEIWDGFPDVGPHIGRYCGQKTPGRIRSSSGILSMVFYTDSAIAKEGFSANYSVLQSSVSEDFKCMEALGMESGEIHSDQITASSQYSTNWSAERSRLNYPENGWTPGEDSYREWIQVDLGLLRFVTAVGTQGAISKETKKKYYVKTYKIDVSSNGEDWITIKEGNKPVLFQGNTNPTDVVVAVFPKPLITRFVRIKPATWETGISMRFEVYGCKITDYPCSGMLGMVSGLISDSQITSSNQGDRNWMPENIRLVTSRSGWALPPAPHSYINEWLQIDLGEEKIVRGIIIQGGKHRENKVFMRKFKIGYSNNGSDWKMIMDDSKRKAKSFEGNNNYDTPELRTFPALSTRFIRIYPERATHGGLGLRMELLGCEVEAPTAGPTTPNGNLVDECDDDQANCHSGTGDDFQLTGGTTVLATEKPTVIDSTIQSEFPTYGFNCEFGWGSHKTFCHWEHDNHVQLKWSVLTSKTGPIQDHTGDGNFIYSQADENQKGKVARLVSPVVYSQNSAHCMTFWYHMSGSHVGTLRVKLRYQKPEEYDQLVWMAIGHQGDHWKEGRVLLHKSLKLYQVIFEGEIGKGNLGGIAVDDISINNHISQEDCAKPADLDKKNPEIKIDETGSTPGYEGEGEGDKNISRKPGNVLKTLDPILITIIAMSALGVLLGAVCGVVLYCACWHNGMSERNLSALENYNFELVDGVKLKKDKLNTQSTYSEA

| Compound | inhibition [%] |
| --- | --- |
| O=C(Nc1cccc(S(=O)(=O)N2CCCCC2)c1)c1ccc([N+](=O)[O-])o1 | 52.5 |
| FC(F)(F)c1cc(C(F)(F)F)c2ccc(Oc3ccccc3)nc2n1 | 22.5 |
| Cc1ccc(C)c(-n2c(SCC(=O)NC(C(=O)O)C(C)C)nnc2-c2cccc(Cl)c2)c1 (stereo not drawn) | 46.2 |
| O=C1CCCN1CCCNC(=S)Nc1ccc(Cl)cc1Cl | 19.7 |
| CN(c1ccc(OCC(=O)OCC(=O)Nc2ccc([N+](=O)[O-])cc2)cc1)S(=O)(=O)c1cccs1 | 58.7 |
| Cc1cccc(NS(=O)(=O)c2cccs2)c1 | 44.9 |
| O=C(CN1C2=NCCN2c2ccccc21)c1ccco1 | 0.0631 |
| COc1cccc(NC(=O)CSc2nc(O)c(C)c(=O)n2-c2ccc(C)cc2)c1 | 84.9 |
| Cc1ccc(S(=O)(=O)N2[C@@H](c3ccc(Cl)cc3)C(C(=O)OC(C)(C)C)=CC[C@H]2c2ccc(Cl)c(Cl)c2)cc1 | 72.6 |
| Cc1cc(N/C(=N/S(=O)(=O)c2cc(F)ccc2F)c2ccccc2)n(-c2ccccc2)n1 | -9.15 |
| Cc1ccc(C(=O)N2CCN(C34CC5CC(CC(C5)C3)C4)CC2)o1 | 57.6 |
| CSc1ncccc1C(=O)OCC(=O)NC1CCCCC1 | 56.7 |
| CCOC(=O)/C=C/COc1ccccc1[N+](=O)[O-] | 29.2 |
| Cc1ccc(Cl)cc1N1CCN(C(=O)c2cccc3c(=O)c(C)c(-c4ccccc4)oc23)CC1 | 20.7 |
| Cc1cccc(NC(=O)c2ccc(OCc3c(C)noc3C)cc2)c1 | 93.6 |
| COC(=O)CCCC1=CC2=CC(=O)C(C)(OC(=O)c3cccs3)C(=O)C2=CN1CCCCO (stereo not drawn) | 38.6 |
| CN(C)CCn1c(=O)n(-c2ccc(F)cc2)c(=O)c2c3c(sc21)CCCCC3 | 77.8 |
| CN(Cc1cnn(C)c1)C(=O)c1cc2ccccc2oc1=O | 29.1 |
| COc1cc(C(=O)Nc2cc3c(cc2N2CCCCC2)n(C)c(=O)n3C)cc(OC)c1OC | 57.1 |

| Compound | inhibition [%] |
| --- | --- |
| COc1ccc(Nc2nc(-c3cccnc3)nc3ccccc23)cn1 | 68.3 |
| C=CCN(CC=C)C(=O)C1CC(=O)N(c2ccc(Br)cc2)C1 (stereo not drawn) | -4.22 |
| CCOC(=O)C1=CCN(S(=O)(=O)c2ccccc2Br)C1c1ccccc1 (stereo not drawn) | 35.1 |
| CN(C)CCOC(c1ccc(Cl)cc1)c1ccccn1 (stereo not drawn) | 32 |
| O=C(Cn1ccc(NC(=O)OCc2ccccc2)nc1=O)NCCCn1ccnc1 | 48.6 |
| Cc1ccc(N(C(=O)c2ccc(CN3CCOCC3)o2)C(C(=O)NCCC(C)C)c2cccs2)c(C)c1 (stereo not drawn) | 16 |
| CC(C)(C)N(NC(=O)Nc1ccc(Cl)cc1)C(=O)c1ccccc1 | 48.3 |
| CCOc1ccc(N2C(=O)CC(N3CCN(c4ccc(Cl)cc4)CC3)C2=O)cc1 (stereo not drawn) | 86.2 |
| CC(=O)Nc1ccc2nc3c(=O)n(C)c(=O)n(C)c3nc2c1 | 84.8 |
| O=C(NCCN1CCN(C(=O)c2cccc(OC(F)F)c2)CC1)c1cccc(OC(F)F)c1 | 0.403 |
| Cc1ccc(Cn2c(C(C)Nc3nc(-c4ccc(Cl)c([N+](=O)[O-])c4)cs3)nc3cc(C(F)(F)F)ccc32)cc1 (stereo not drawn) | 41.6 |
| Cc1ccccc1NC(=O)c1cccc(NC(=O)CCC(=O)O)c1 | 28.1 |
| Clc1nc(-c2ccccn2)nc2scc(-c3ccccc3)c12 | 7.99 |
| Nc1cc(S(=O)(=O)O)cc([N+](=O)[O-])c1O | 74.8 |
| O=C(O)c1ccccc1CSc1ccccn1 | 101 |
| CCc1ccc(NS(=O)(=O)c2c(C(=O)N3CCCCCC3)c(C)n(C)c2C)cc1 | 31.1 |
| Oc1ccc(-c2nc3ncccn3c2Nc2ccc3c(c2)OCO3)cc1 | 41.8 |
| O=C(CSc1nc2ccccc2n1Cc1ccccc1Cl)N/N=C/c1ccccc1C(=O)O | 84.6 |
| Nc1ccc(C#Cc2c(-c3ccsc3)oc3ccc(N4CCOCC4)cc23)cc1 | 28.3 |
